tim10-1 inh – inhibits growth of tim10-1 mutant yeast; S. cerevisiae tim10-1 ts strain growth, BacTiter-Glo, 24 h; inhibition, % at 20 µM; hit rate 2.2% among 330,000;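 active = inhibition of at least 40%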;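 note: mutant grown at 25 °C; 0% = DMSO wells with yeast and 100% = wells holding no yeast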
TIM10 inh – TIM10 yeast growth inhibition; S. cerevisiae TIM10 strain growth, BacTiter-Glo luminescence, 24 h; inhibition, % at 10 µM; hit rate 1.4% among 330,000; AID 463195;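 active = inhibition of 40% or more at the single tested concentration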;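 note: wild-type TIM10 isogenic control strain grown at permissive 25 °C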
PfHsp90 yeast 2 – inhibits growth of yeast expressing Plasmodium falciparum Hsp90 | hit rate 0.32% among 310,000 | S. cerevisiae expressing PfHsp90, BacTiter-Glo ATP, 48 h; yeast lacking PDR1 and PDR3 efflux regulators | inhibition, % at 9.4 µM;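 active = every replicate shows inhibition above about 80%, whatever the replicate mean, limit read from the data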;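 note: 0% = DMSO neutral controls and 100% = 20 µM radicicol positive controls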
Rce1 inhib – yeast Ras-converting enzyme inhibition. Q03530. yeast membranes, quenched prenylated peptide cleavage fluorescence. calls only. hit rate 0.27% among 290,000. AID 2563;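 active = fall in fluorescence gain of 50% or more versus controls, with final raw signal at or below 3038400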;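 note: plate controls were neutral control wells for no effect and wells lacking membranes for full effect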
Target sequence (Q03530 whole entry, looked up): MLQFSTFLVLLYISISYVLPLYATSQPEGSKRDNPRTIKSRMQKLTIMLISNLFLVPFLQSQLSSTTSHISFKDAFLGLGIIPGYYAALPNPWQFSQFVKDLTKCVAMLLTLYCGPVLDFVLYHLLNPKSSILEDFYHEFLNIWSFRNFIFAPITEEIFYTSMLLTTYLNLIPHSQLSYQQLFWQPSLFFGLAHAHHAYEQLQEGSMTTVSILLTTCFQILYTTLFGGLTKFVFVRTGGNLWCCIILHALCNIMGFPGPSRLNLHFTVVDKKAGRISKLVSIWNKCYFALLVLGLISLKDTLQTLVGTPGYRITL
tim23-1 inh – growth inhibitors of tim23-1 mutant yeast | S. cerevisiae tim23-1 growth, BacTiter-Glo luminescence, 24 h | inhibition, % at 20 µM | hit rate 1.3% among 330,000 | AID 463212;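 active = growth inhibition of the mutant yeast at or above 50%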;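 note: temperature-sensitive mutant grown at 25 °C; plate controls were DMSO-treated mutant yeast for no effect and medium wells lacking yeast for full effect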
Numbers without * were called inactive; i = inactive; x = not tested or not shown; + = active, no number. Most compounds without a hit are left out; they make up all but 3.7% or so of the library.

SMILES | tim10-1 inh | TIM10 inh | PfHsp90 yeast 2 | Rce1 inhib | tim23-1 inh
NC(=O)c1ccc(N=Cc2ccc([N+](=O)[O-])s2)cc1 | x | x | 104* | x | x
COc1ccccc1-c1coc2c(CN3CCOCC3)c(O)ccc2c1=O | 7 | -1 | -11 | + | 1
Cc1cccc(S(=O)(=O)NCCC(=O)OC(C)C(=O)NC(=O)NC2CCCCC2)c1 (configuration not stated) | 9 | -11 | -21 | i | 4
Cc1ccc(C(=O)Nc2ccc(S(=O)(=O)N3CCCC3)cc2)o1 | 7 | 10 | -21 | i | 30
COc1ccc(CCNC(=O)C2CCN(S(=O)(=O)c3ccc(NC(C)=O)cc3)CC2)cc1OC | 1 | 6 | 12 | i | 6
Cn1c(CN2CCOCC2)c(C#N)c2ccccc21 | 13 | -7 | 22 | + | -6
O=C(O)c1ccc2cccc(Cl)c2c1O | -1 | 2 | 4 | + | 1
Cc1ccc(-c2cc(C)nc3nc(N)nn23)cc1 | 16 | 3 | -2 | + | 20
C=CCSC1=N/C(=C\c2ccc3c(c2)OCO3)C(=O)S1 | 18 | 19 | 6 | i | 20
O=C(Nc1cccc(C(=O)N2CCCC2)c1)C1CCC1 | x | x | -1 | x | x
Cc1nc2ccccc2n1CCOc1ccccc1 | 11 | 5 | -2 | i | 11
CC(=O)Nc1cccc(Oc2ccc([N+](=O)[O-])cc2Cl)c1 | 32 | 12 | 5 | i | 6
CCCS(=O)(=O)c1nc(S(=O)(=O)c2ccc(C)cc2)c(N2CC(C)OC(C)C2)s1 (configuration not stated) | 35 | 18 | 2 | i | 33
Cc1c(C)c2c(OCC(=O)NCc3ccncc3)cc3c(c2oc1=O)CCC(C)(C)O3 | 5 | 5 | 2 | + | -18
CCc1ccccc1NC(=O)c1cccc(Oc2ccc([N+](=O)[O-])cc2Cl)c1 | 7 | -16 | 92* | i | -60
CN1CCN(CCCNC(=O)c2cc3c(=O)n(C)c4ccccc4c3s2)CC1 | 20 | 4 | 4 | + | -6
CC(NNC(=S)N1CCN(c2ccccn2)CC1)c1nccc2ccccc12 (configuration not stated) | x | x | 121* | x | x
COc1ccc(Cc2nc3ccc(C(=O)N4CCCC4)cc3o2)cc1 | -3 | -4 | -5 | + | 0
CN(c1ccccc1)S(=O)(=O)c1ccc(NC(=S)NC(=O)c2ccccc2)cc1 | 19 | 6 | -16 | i | 13
CCN(CC)c1ccc(NC(=O)c2ccccc2F)cc1S(=O)(=O)Nc1ccccc1OC | 30 | 29 | 8 | i | 21
Cc1nc(-c2ccc(Cl)cc2)sc1C1(C)CC(c2ccccc2Br)=NO1 (configuration not stated) | 1 | 5 | x | + | 9
O=C(C=P(c1ccccc1)(c1ccccc1)c1ccccc1)c1ccccc1-c1ccccc1C(=O)C=P(c1ccccc1)(c1ccccc1)c1ccccc1 | x | x | 145* | x | x
CSc1nc(C(=O)N2CCCC(C(=O)c3ccc(Cl)cc3)C2)cs1 (configuration not stated) | -37 | -22 | 2 | i | -1
CC1CCc2cc(F)cc3c(O)c(C(=O)NCCN(C)C)c(=O)n1c23 (configuration not stated) | 12 | 27 | -1 | i | 15
O=C(NC1CCCC1)c1ccc2c(c1)N(Cc1ccccc1)CCS2 | -5 | 15 | -28 | i | 10
SMILES | tim10-1 inh | TIM10 inh | PfHsp90 yeast 2 | Rce1 inhib | tim23-1 inh
Cc1cc(NC(=O)COC(=O)c2nccnc2N)n(-c2ccccc2)n1 | 13 | 11 | -5 | + | 17
OCCOCCn1c(C2CCCN2c2nc(-c3ccc(F)cc3)cs2)nc2cc(C(F)(F)F)ccc21 (configuration not stated) | 28 | -36 | 108* | i | 23
Cc1cc(NC(=O)COC(=O)CCNS(=O)(=O)c2c(Cl)cccc2Cl)no1 | 0 | -17 | -2 | i | -5
COc1ccccc1OCC(=O)Nc1ccncc1 | -12 | -2 | 23 | i | -5
C=Cc1ccc(N=Cc2c(O)ccc3ccccc23)cc1 | 27 | 17 | -5 | i | 49
COc1cc(N(C)C)ccc1C=c1c2ccccc2n2c1cc(-c1ccccc1)[n+]2C | x | x | 104* | x | x
COc1ccc(C(=O)NC(Cc2c[nH]c3ccccc23)C(=O)O)cc1 (configuration not stated) | 0 | 8 | 1 | i | -4
COc1ccc(OC)c2sc(N3CCc4ccccc4C3)nc12 | 37 | 25 | x | i | 34
CCOC(=O)c1csc(NC(=O)CSc2nnnn2-c2ccc(OC)cc2)n1 | 8 | 8 | 1 | i | 16
Cc1[nH]c(N=Nc2ccccc2)nc1N=Nc1ccccc1 | -4 | 9 | 104* | i | 39
CN(C)c1ccc(C=c2c3ccccc3n3c2cc(-c2ccccc2)[n+]3C)cc1 | x | x | 105* | x | x
COc1ccc(Nc2nnc(SCC(=O)c3cc(C)n(CC4CCCO4)c3C)s2)cc1 (configuration not stated) | 30 | -1 | 31 | x | -5

Compound activity from PubChem.
